Compound activity: PubChem, National Center for Advancing Translational Sciences (NCATS)
Compounds with a hit are over-represented: about 1.7% of the library has one in this group of screens.
GLP1R inv ag = GLP-1 receptor (human) inverse agonism | P43220 | HEK293 GLP-1R CRE-luciferase, luminescence, 24 h; GLP-1R form is constitutively active | Potency, µM (titrated, usually from 38.3 µM), for the others: at the top dose activity change, negative = inhibition, most hits filed as inhibitors | actives 1.6% (n = 410,000); further: on the % scale 0 is the no-effect control and ±100 the full control effect; nearly all actives have a fitted effect of over 55% in size
Target sequence (P43220 whole entry, looked up): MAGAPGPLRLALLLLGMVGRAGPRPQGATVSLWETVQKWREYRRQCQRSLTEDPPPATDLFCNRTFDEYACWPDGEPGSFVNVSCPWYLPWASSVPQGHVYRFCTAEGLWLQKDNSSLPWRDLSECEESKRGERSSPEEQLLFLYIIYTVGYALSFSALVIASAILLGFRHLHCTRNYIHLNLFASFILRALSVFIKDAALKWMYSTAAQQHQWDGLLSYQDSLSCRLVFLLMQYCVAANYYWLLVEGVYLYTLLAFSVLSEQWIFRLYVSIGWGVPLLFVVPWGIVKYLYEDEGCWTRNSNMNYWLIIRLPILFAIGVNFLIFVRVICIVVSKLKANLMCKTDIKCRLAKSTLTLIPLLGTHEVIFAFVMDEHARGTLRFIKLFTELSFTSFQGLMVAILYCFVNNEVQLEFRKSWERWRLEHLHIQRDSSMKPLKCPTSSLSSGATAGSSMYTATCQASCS
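Inverse agonists were sought by their lowering of basal cAMP reporter luciferase output in HEK293 cells stably carrying constitutively active human GLP-1R, after 24 h compound treatment.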
GLP1R cytotox = cytotoxicity in counter-screen for GLP-1R inverse agonists; HEK293 cAMP-luciferase reporter cells, luminescence, 24 h; Potency, µM (highest dose often 38.3 µM), without a hit: top-dose activity change, negative = inhibition, actives largely listed as inhibitors; actives 0.13% (n = 410,000); AID 624418;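 further: loss of luciferase light is scored as toxicity; on the % scale 0 is the no-effect control and ±100 the full control effect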
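To flag toxic compounds, the library was rerun on cells for 24 hr at 37 deg C and 5% CO2. Viability-linked luminescence was captured 12 min after adding luciferase detection reagent.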
GLP-1R agonist = GLP-1 receptor (human) agonism; actives 0.007% (n = 380,000); HEK293 GLP-1R CRE-luciferase, luminescence, 4-6 h; cells express a hypersensitive GLP-1R form; Potency, µM (titrated, usually from 45.6 µM), for inactives: at the highest dose activation, most hits filed as activators; further: % of control where 0% means no effect
PTHR1 ag = activates the human parathyroid hormone receptor PTHR1; Q03431; HEK293 GP2 PTHR1 cells, GloSensor cAMP luminescence, 1 h; Potency, µM (titrated, usually from 115 µM), for the others: at the top dose activation, most hits filed as activators; actives 0.075% (n = 410,000); AID 743266; further: nearly all actives have a fitted effect of over 55% in size
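HEK-293-derived GP2 cells expressing PTHR1 and a GloSensor cAMP reporter, 3,000/well, plated overnight, given luciferin plus IBMX (each 0.5 mM as added) for 1 h at 37 °C, then compound for 1 h at 37 °C. Luminescence was read after 15 min at room temperature.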
An asterisk follows results filed as active; ! = a repeat was not active; [ ] = another dose, or the depositor's remark. The call rests on the fitted dose curve; in most records, active means well fitted curve in the direction sought with a large enough effect; inconclusive means small, poorly fitted or top-dose-only effect, or another doubt; inactive means no such curve, though single readings can be large; an effect the other way counts as inactive or inconclusive. Potency means the concentration at half of the fitted maximal effect.

What do the screens show for `CCOC(=O)C1CCN(C(=O)c2nn(-c3ccc(C)cc3)c(=O)n(C)c2=O)CC1`?
GLP1R inv ag: 2.5%; GLP1R cytotox: 17.3%; PTHR1 ag: inactive

Results for Cc1cc(NC(=O)Nc2nc3c(s2)CCCCCC3)ccc1Br ?
GLP1R inv ag: 9.5%; GLP1R cytotox: -1.3%; PTHR1 ag: inactive

Results for O=C(c1cc(Cl)ccc1Cl)N1CCN(c2ccccn2)CC1 ?
GLP1R inv ag: 16.2%; GLP1R cytotox: -2.8%; GLP-1R agonist: 16.2%; PTHR1 ag: inactive

What do the screens show for `COc1ccccc1Nc1c2c(nc3ccc(NC(=O)c4ccc(N(C)C)cc4)cc13)CCCC2`?
GLP1R inv ag: inconclusive; GLP1R cytotox: inconclusive; PTHR1 ag: 0.2%

How did CC1=Nc2cc(C(=O)NC3CCCC3)ccc2Sc2ccc(C)cc21 do in these assays?
GLP1R inv ag: 5.01µM*; GLP1R cytotox: inconclusive; GLP-1R agonist: -2.2%; PTHR1 ag: inactive

Results for COc1cccc(CNC(=O)Cc2c(C)c3c(cc(C)c4c(C)coc43)oc2=O)c1 ?
GLP1R inv ag: 5.9%; GLP1R cytotox: 4.9%; PTHR1 ag: -13.2%

What do the screens show for `COc1cc(C(=O)NCc2ccc3c(c2)CCN3C(=O)c2ccc(Cl)cc2)cc(OC)c1OC`?
GLP1R inv ag: -10.5%; GLP1R cytotox: -3.8%; PTHR1 ag: 5.4%

What do the screens show for `Cc1ccccc1CNC(=O)c1cc2cc(S(=O)(=O)N3CCCCC3)ccc2n1C`?
GLP1R inv ag: inconclusive; GLP1R cytotox: 3.3%; PTHR1 ag: inactive

What do the screens show for `NC(=S)N/N=C1\CC(c2ccc3c(c2)OCCCO3)Oc2ccc(F)cc21` (centres undefined)?
GLP1R inv ag: 12.6µM*; GLP1R cytotox: inconclusive; GLP-1R agonist: 23.6%; PTHR1 ag: -21.0%

What do the screens show for `COc1cccc(C(=O)Nc2cccc(-c3cn4c(C)csc4n3)c2)c1OC`?
GLP1R inv ag: -15.3%; GLP1R cytotox: -18.5%; GLP-1R agonist: 12.9%; PTHR1 ag: inactive

Results for Cn1cc(/C=N/Nc2ccccc2)c2ccccc21 ?
GLP1R inv ag: 11.2µM*; GLP1R cytotox: -37.1%; GLP-1R agonist: -3.9%; PTHR1 ag: inactive

Results for Cc1ccc(NS(=O)(=O)c2ccc(OCC(=O)Nc3cccc([N+](=O)[O-])c3)c(C)c2)cc1 ?
GLP1R inv ag: 10µM*; GLP1R cytotox: -23.1%; GLP-1R agonist: -0.9%; PTHR1 ag: -22.7%

Results for COc1cc(OC)cc(C(=O)Nc2ccc3nc(N4CCCCC4)cc(C)c3c2)c1 ?
GLP1R inv ag: 11.2µM*; GLP1R cytotox: -18.9%; PTHR1 ag: 4.7%

How did COc1cc([N+](=O)[O-])ccc1NC(=O)NN1CCN(C)CC1 do in these assays?
GLP1R inv ag: 14.8%; GLP1R cytotox: 11.2%; GLP-1R agonist: -4.6%; PTHR1 ag: inactive

How did CN(C)c1ccc(CNC(=O)CCc2ccc(S(=O)(=O)N3CCCCCC3)cc2)cc1 do in these assays?
GLP1R inv ag: 11.2µM*; GLP1R cytotox: -8.2%; GLP-1R agonist: 21.2%; PTHR1 ag: inactive

How did CCOc1cccc(CN2CCCC(N3CCN(c4cccc(Cl)c4)CC3)C2)c1O (centres undefined) do in these assays?
GLP1R inv ag: 10µM*; GLP1R cytotox: -21.2%; GLP-1R agonist: -3.3%; PTHR1 ag: -8.8%

Results for CCc1ccccc1Nc1nn2c(=O)c3ccc(C(=O)NCCCOC(C)C)cc3nc2s1 ?
GLP1R inv ag: inconclusive; GLP1R cytotox: 0.5%; PTHR1 ag: -7.6%

How did CCn1c(=O)sc2cc(NS(=O)(=O)c3ccc(F)c(C)c3)ccc21 do in these assays?
GLP1R inv ag: inconclusive; GLP1R cytotox: -0.2%; PTHR1 ag: -26.0%

How did CNC(=O)c1ccc2c(c1)N=C(C)c1cc(C)ccc1S2 do in these assays?
GLP1R inv ag: inconclusive; GLP1R cytotox: -24.7%; GLP-1R agonist: 0.5%; PTHR1 ag: -10.7%

How did Cc1cc(N2CCN(C)CC2)nc2ccc(NC(=S)N3CCCCC3)cc12 do in these assays?
GLP1R inv ag: 10µM*; GLP1R cytotox: -22.2%; GLP-1R agonist: 19.0%; PTHR1 ag: inactive

How did O=C(c1ccccc1)N1CCCCC1 do in these assays?
GLP1R inv ag: -3.1%; GLP1R cytotox: 6.3%; GLP-1R agonist: 4.8%; PTHR1 ag: inactive

What do the screens show for `CCc1sc(C(=O)Nc2nc(C)cs2)cc1C`?
GLP1R inv ag: 10µM*; GLP1R cytotox: inconclusive; GLP-1R agonist: 3.6%; PTHR1 ag: inactive

What do the screens show for `CC1CC(C)CN(CCCNC(=O)c2cc3c(s2)-c2ccccc2OC3)C1` (centres undefined)?
GLP1R inv ag: inconclusive; GLP1R cytotox: -23.9%; GLP-1R agonist: -0.6%; PTHR1 ag: inconclusive

How did Clc1ccc(N2CCN(c3ncnc4c3nc3n4CCCC3)CC2)cc1 do in these assays?
GLP1R inv ag: -24.7%; GLP1R cytotox: -3.9%; PTHR1 ag: -36.3%

Results for Cc1cc(C)cc(C(=O)NCCCc2ccccc2)c1 ?
GLP1R inv ag: 11.2µM*; GLP1R cytotox: -6.6%; GLP-1R agonist: -4.1%; PTHR1 ag: inactive

How did CCOC(=O)CNC(c1ccccc1)c1cc(Br)ccc1NC(=O)c1cccc(Cl)c1 (centres undefined) do in these assays?
GLP1R inv ag: 8.91µM*; GLP1R cytotox: 1.5%; PTHR1 ag: inactive

How did CC1(C)CC(n2c(NCCO)nc3c(c2=O)C2(CCCC2)Cc2ccccc2-3)CCO1 (centres undefined) do in these assays?
GLP1R inv ag: inconclusive; GLP1R cytotox: -16.3%; GLP-1R agonist: 15.2%; PTHR1 ag: inactive

Results for CCOc1ccccc1NC(=O)Cn1c(=O)nc(-c2ccccc2F)c2cc(Cl)ccc21 ?
GLP1R inv ag: 12.8%; GLP1R cytotox: 4.0%; PTHR1 ag: -59.8%

What do the screens show for `COc1ccc(-c2csc3ncnc(NCCCO)c23)cc1`?
GLP1R inv ag: -40.0%; GLP1R cytotox: -6.4%; GLP-1R agonist: -0.5%; PTHR1 ag: -17.9%

Results for CC(C)Oc1ccccc1C1CC(=O)Nc2cc3c(cc21)OCCO3 (centres undefined) ?
GLP1R inv ag: -12.9%; GLP1R cytotox: inconclusive; GLP-1R agonist: inconclusive; PTHR1 ag: -37.4%

Results for COc1ccccc1NC(=O)C1(c2ccccc2)CCCC1 ?
GLP1R inv ag: 3.98µM*; GLP1R cytotox: -3.8%; GLP-1R agonist: 15.1%; PTHR1 ag: -9.2%

How did CCCCC(F)(F)[C@@]1(O)CC[C@H]2[C@H](CC(=O)[C@@H]2CCCCCCC(=O)O)O1 do in these assays?
GLP-1R agonist: 12.9%

Results for O=C(O)c1[nH]n(-c2ccc(S(=O)(=O)O)cc2)c(=O)c1N=Nc1ccc(S(=O)(=O)O)cc1 ?
GLP-1R agonist: 0.4%

Results for C=CCOC(=O)C(C#N)c1nc2ccccc2nc1N1CCC(C(=O)OCC)CC1 (centres undefined) ?
GLP1R inv ag: 6.31µM*; GLP1R cytotox: -3.0%; GLP-1R agonist: 7.7%; PTHR1 ag: inactive
